High-throughput results (PubChem BioAssay)
RORgamma inh – blocks mouse ROR gamma transcriptional activity; Drosophila S2 Gal4-RORgamma UAS-luciferase reporter, 20 h; Potency, µM (top dose mostly 53.6 µM), for inactives: at the highest dose activity change, negative = inhibition, actives largely listed as inhibitors; AID 2551; 310,000 tested, 5.4% active; note: % is set by controls: 0 for no effect and ±100 for the full control effect; nearly all actives have a fitted effect of over 60% in size
Target sequence (P51450 whole entry, looked up, the tested form may be a part): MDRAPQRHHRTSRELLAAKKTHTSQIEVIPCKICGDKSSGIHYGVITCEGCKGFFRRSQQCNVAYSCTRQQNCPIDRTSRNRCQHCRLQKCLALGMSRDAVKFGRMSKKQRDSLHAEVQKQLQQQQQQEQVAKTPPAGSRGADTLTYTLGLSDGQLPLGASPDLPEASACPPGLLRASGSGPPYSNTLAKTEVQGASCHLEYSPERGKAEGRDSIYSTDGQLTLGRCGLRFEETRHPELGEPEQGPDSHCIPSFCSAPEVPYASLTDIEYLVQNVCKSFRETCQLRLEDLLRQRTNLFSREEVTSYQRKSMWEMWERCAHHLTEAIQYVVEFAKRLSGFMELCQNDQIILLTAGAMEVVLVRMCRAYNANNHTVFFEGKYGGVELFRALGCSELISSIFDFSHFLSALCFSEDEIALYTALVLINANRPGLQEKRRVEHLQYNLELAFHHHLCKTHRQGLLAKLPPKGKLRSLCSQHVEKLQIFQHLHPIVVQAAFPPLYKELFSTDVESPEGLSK
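Read-out: Photinus luciferase luminescence; inhibitors lower reporter signal. Insect Schneider cells with Gal4-ROR gamma fusion under metallothionein promoter, UAS reporter; 700 uM final copper sulfate induction, 20 hr, ambient temperature.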
KB-3-1 tox – KB-3-1 parental cell cytotoxicity; KB-3-1 viability, CellTiter-Glo ATP luminescence, 72 h; Potency, µM (doses to about 46.1 µM), actives largely listed as cytotoxic; 400,000 tested, 1.4% active; note: % is set by controls: 0 for no effect and ±100 for the full control effect; nearly all actives have a fitted effect of over 60% in size
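Using CellTiter-Glo luminescence, growth of non-resistant KB-3-1 adenocarcinoma cells is assessed 72 h after pin-tool compound addition at 37 °C. Normalized responses across the concentration series yield fitted curves.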
SW480 rereplic – DNA re-replication induction in SW480 cells | SW480 DNA re-replication, Hoechst DNA content imaging, 48 h | Potency, µM (titrated, usually from 46.1 µM), for the others: top-dose re-replication activation, hits mostly activators | 340,000 tested, 1.8% active | AID 624297; note: % of control where 0% means no effect; nearly all actives have a fitted effect of over 55% in size
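Compounds, transferred as 23 nL by pin tool, were incubated with cells for 48 hr; DNA content per nucleus was then quantified by Hoechst staining and fluorescence plate imaging.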
MCF10A rerep – induces DNA re-replication in MCF 10a normal breast cells | Potency, µM (series often up to 46.1 µM), for inactives: at the highest dose activity, positive = re-replication, usual class: activators | AID 624296 | 350,000 tested, 2.9% active | MCF 10A DNA re-replication, Hoechst nuclear intensity, 48 h; note: % of control where 0% means no effect; nearly all actives have a fitted effect of over 50% in size
KB-V1 MDR tox – kills drug-selected multidrug resistant KB-V1 cells. 400,000 tested, 3.4% active. KB-V1 MDR cells viability, CellTiter-Glo, 72 h. Potency, µM (series often up to 46.1 µM), most hits filed as cytotoxic; note: % is set by controls: 0 for no effect and ±100 for the full control effect; nearly all actives have a fitted effect of over 60% in size
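KB-V1 cells (P-gp-expressing MDR subline of KB-3-1) in phenol-red-free DMEM with 10% FBS were exposed to library compounds over a concentration series for 72 h at 37 degrees C. Viability read by CellTiter-Glo luminescence; concentration-effect curves fitted after normalization.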
VP16 counter – inhibits Gal4-VP16 luciferase reporter, ROR gamma counter-screen; Drosophila S2 Gal4-VP16 UAS-luciferase, luminescence, 20 h; Potency, µM (titrated, usually from 53.6 µM), for the others: at the top dose activity, negative = inhibition, most hits filed as inhibitors; 310,000 tested, 3.5% active;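 note: Gal4-VP16 expression switched on by copper sulfate through the metallothionein promoter; % is set by controls: 0 for no effect and ±100 for the full control effect; nearly all actives have a fitted effect of over 50% in size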
Active calls of the source: *; ! = not confirmed by another sample; [ ] = dose if it differs, or a comment. This is a sample that favours compounds with a hit; in the whole collection about 10% have one here. Calls come from the whole dose curve; as a rule, active = well fitted curve in the direction sought with a large enough effect; inconclusive = small, poorly fitted or top-dose-only effect, or another doubt; inactive = no such curve, though single readings can be large; an effect the other way counts as inactive or inconclusive. Potency is the fitted concentration of half-maximal effect.

What do the screens show for `O=C(NCc1ccccc1)N1CCn2c(nc3ccccc32)C1`?
RORgamma inh: inconclusive; KB-3-1 tox: inactive; SW480 rereplic: 1.3%; MCF10A rerep: -0.5%; KB-V1 MDR tox: 18.4µM*; VP16 counter: -7.8%

What do the screens show for `CN1CCc2c(sc(NC(=O)c3ccc([N+](=O)[O-])o3)c2C(N)=O)C1`?
RORgamma inh: -43.2%; KB-3-1 tox: inconclusive; SW480 rereplic: 1.46µM*; MCF10A rerep: inconclusive; KB-V1 MDR tox: inconclusive; VP16 counter: inconclusive

How did COc1ccc(Cl)cc1CC1(C)C(=O)Nc2ccc(-c3ccccc3OC)cc21 (stereo unspecified) do in these assays?
KB-3-1 tox: inconclusive; KB-V1 MDR tox: inactive

How did Cc1ccc(S(=O)(=O)N2CCCc3cc(NC(=O)c4ccc(C(C)(C)C)cc4)ccc32)cc1 do in these assays?
KB-3-1 tox: inactive; KB-V1 MDR tox: inactive

What do the screens show for `Cc1ccc(C2=CC(c3ccc(N(C)C)cc3)n3nnnc3N2)cc1` (stereo unspecified)?
RORgamma inh: -38.8%; KB-3-1 tox: inactive; SW480 rereplic: inconclusive; MCF10A rerep: 23.1µM*; KB-V1 MDR tox: inactive; VP16 counter: inconclusive

Results for CCOc1cc(C2c3c(oc4cc(C)c(Cl)cc4c3=O)C(=O)N2Cc2ccco2)ccc1O (stereo unspecified) ?
RORgamma inh: 0.9%; KB-3-1 tox: inconclusive; SW480 rereplic: 5.4%; MCF10A rerep: inconclusive; KB-V1 MDR tox: 1.84µM*; VP16 counter: 0.7%

Results for O=[N+]([O-])c1ccc2c(c1)C(O)n1nc(-c3ccc(Cl)cc3Cl)nc1S2 (stereo unspecified) ?
RORgamma inh: 11.2µM*; KB-3-1 tox: inactive; SW480 rereplic: -4.2%; MCF10A rerep: -3.8%; KB-V1 MDR tox: inactive; VP16 counter: inconclusive

What do the screens show for `CS(=O)(=O)c1ccccc1-c1nnc(NC(=O)C2=COCCO2)o1`?
KB-3-1 tox: inactive; SW480 rereplic: 1.9%; MCF10A rerep: 2.7%; KB-V1 MDR tox: inactive

What do the screens show for `Cc1cc(C(=O)CN2C(=O)C(=O)N(Cc3ccccc3)C2=O)c(C)n1Cc1ccc(F)cc1`?
KB-3-1 tox: inconclusive; SW480 rereplic: inconclusive; MCF10A rerep: 5.17µM*; KB-V1 MDR tox: inactive

Results for Cc1ccccc1-c1ocnc1C(=O)Nc1ccccc1NC(=O)c1ccccn1 ?
RORgamma inh: 2.24µM*; KB-3-1 tox: inactive; SW480 rereplic: inconclusive; MCF10A rerep: inconclusive; KB-V1 MDR tox: inconclusive; VP16 counter: 7.08µM*

How did Cc1cc(C)cc(Nc2c3c(nc4ncnn24)CCC3)c1 do in these assays?
RORgamma inh: inconclusive; KB-3-1 tox: inactive; SW480 rereplic: inconclusive; MCF10A rerep: inconclusive; KB-V1 MDR tox: 2.06µM*; VP16 counter: 12.6µM*

Results for COc1ncc2nc(-c3ccc(F)cc3)c(=O)n(C3CC3)c2n1 ?
RORgamma inh: -24.9%; VP16 counter: -7.7%

What do the screens show for `CN(C)P(=O)(Nc1cccc2ccccc12)Nc1cccc2ccccc12`?
KB-3-1 tox: inactive; SW480 rereplic: -1.0%; MCF10A rerep: 28.9%; KB-V1 MDR tox: 11.6µM*

What do the screens show for `CCN(CC)CCNC(=S)Nc1ccc2nc(N3CCN(C)CC3)cc(C)c2c1`?
RORgamma inh: 4.2%; KB-3-1 tox: inactive; SW480 rereplic: inconclusive; MCF10A rerep: inconclusive; KB-V1 MDR tox: inactive; VP16 counter: 0.9%

What do the screens show for `CC(=O)C1=C(C)NC(SCC(=O)c2ccc(Cl)cc2Cl)=C(C#N)C1c1ccco1` (stereo unspecified)?
RORgamma inh: inconclusive; KB-3-1 tox: inactive; SW480 rereplic: 0.4%; MCF10A rerep: -7.0%; KB-V1 MDR tox: inactive; VP16 counter: 4.47µM*

Results for COc1cccc(-c2c(C(=O)N/N=C/c3cccs3)nnn2-c2nonc2N)c1 ?
RORgamma inh: 7.08µM*; KB-3-1 tox: inactive; SW480 rereplic: 2.6%; MCF10A rerep: inconclusive; KB-V1 MDR tox: inactive; VP16 counter: 10µM*

What do the screens show for `Cc1ccc(C)c(N2CCN(C(=O)C3CCCN(c4ncnc5c4nc4n5CCCCC4)C3)CC2)c1` (stereo unspecified)?
RORgamma inh: 34.1%; KB-3-1 tox: inconclusive; SW480 rereplic: 26.4%; MCF10A rerep: 20.6µM*; KB-V1 MDR tox: inconclusive; VP16 counter: 0.8%

What do the screens show for `COCCCNC(=O)/C(C#N)=C/c1ccc(F)cc1`?
RORgamma inh: -22.9%; KB-3-1 tox: inactive; SW480 rereplic: 0.3%; MCF10A rerep: 0.4%; KB-V1 MDR tox: inactive; VP16 counter: 5.2%

Results for CCOC(=O)/C(=C\C=C\c1ccccc1)NC(=O)c1ccccc1 ?
RORgamma inh: -23.8%; KB-3-1 tox: inactive; SW480 rereplic: -2.3%; MCF10A rerep: -2.8%; KB-V1 MDR tox: 4.61µM*; VP16 counter: 3.6%

Results for O=C(Nc1ccccc1)c1ccc(F)c(S(=O)(=O)N2CCOCC2)c1 ?
RORgamma inh: inconclusive; KB-3-1 tox: inactive; SW480 rereplic: 7.3%; MCF10A rerep: 1.8%; KB-V1 MDR tox: inactive; VP16 counter: -7.2%

Results for O=C(Cn1cnc2c(nnn2Cc2ccc(F)cc2)c1=O)Nc1ccc2c(c1)OCCO2 ?
RORgamma inh: -23.3%; KB-3-1 tox: inactive; SW480 rereplic: inconclusive; MCF10A rerep: 16.4µM*; KB-V1 MDR tox: inactive; VP16 counter: -4.5%

Results for Cc1cccc(NC(=O)c2ccc(C(=O)Nc3cccc(C)c3)nc2)c1 ?
RORgamma inh: -12.2%; KB-3-1 tox: inactive; SW480 rereplic: inconclusive; MCF10A rerep: 7.31µM*; KB-V1 MDR tox: inconclusive; VP16 counter: inconclusive

What do the screens show for `NNc1nncc2ccccc12`?
RORgamma inh: 7.08µM*!; SW480 rereplic: 0.0%[20.6 µM]; MCF10A rerep: -1.3%[20.6 µM]; VP16 counter: inconclusive

How did Cc1ccccc1CNC(=O)Cc1ccc(NC(=O)N2CCCCc3ccccc32)cc1 do in these assays?
KB-3-1 tox: inactive; KB-V1 MDR tox: inactive

What do the screens show for `COc1ccc(-n2c(=O)c3ccccc3n(CC(=O)NCCc3ccccc3)c2=O)c(OC)c1`?
KB-3-1 tox: inactive; KB-V1 MDR tox: inconclusive

Results for COc1ccc(/C=N/NC(=S)NC2CCS(=O)(=O)C2)cc1OC (stereo unspecified) ?
RORgamma inh: 15.8µM*; KB-3-1 tox: inactive; SW480 rereplic: -5.8%; MCF10A rerep: -2.6%; KB-V1 MDR tox: inactive; VP16 counter: inconclusive

How did Cc1cccc(C)c1NC(=S)NC(=O)c1cccc(Cl)c1 do in these assays?
KB-3-1 tox: inactive; KB-V1 MDR tox: inactive

Results for Cc1ccc(-c2cc(C(=O)N/N=C/c3cccnc3)c3ccccc3n2)cc1C ?
KB-3-1 tox: inactive; SW480 rereplic: 3.1%; MCF10A rerep: 17.7%; KB-V1 MDR tox: inactive
